Here are results for 17 molecules from the supplement of paper PMC13094657.

Experiment [1] deals with MDA-MB-231. Description: cell viability relative to vehicle unstimulated control (fraction); higher = more viable cells. Particulars: pre-treatment time: 18 h then 24 h IFNg/TNF.
Experiment [2] has as its system MDA-MB-231. In words: kynurenine production, fold change vs DMSO IFNg/TNF control; higher = more kynurenine produced (less inhibition). Particulars: pre-treatment time: 18 h then 24 h IFNg/TNF. The procedure, abridged: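 In 96-well plates, MDA-MB-231 cells (7 × 10^4/well) were given 24 h to settle, pre-treated for 18 h with each natural product in 0.1% DMSO, and stimulated for 24 h with IFNγ (1 U/ml) and TNF (6.25 ng/ml) at 37°C. Supernatants were processed with trichloroacetic acid and p-dimethylaminobenzaldehyde and read at 492 nm against 0–100 μM standards. In the first screening round, kynurenine production, as fold change over same-plate cytokine-stimulated vehicle wells, was averaged over duplicate plates.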

± gives the standard deviation of the averaged measurements.
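Throughout, for cell viability relative to vehicle unstimulated control: viability of the cells left after supernatant collection, read with Deep Blue dye added for 4 h, as absorbance at 570 nm minus 600 nm.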

Consider `CCCC(=O)O[C@@H]1[C@@H](C)[C@@]2(O)[C@@H](C=C(CO)C[C@]3(O)C(=O)C(C)=C[C@@H]23)[C@@H]2C(C)(C)[C@]12OC(=O)CCC` [Phorbol 12,13-Dibutyrate] (compound dose: 10 uM), for which the cell viability in the experiment with MDA-MB-231 [1] came to 1.09 ± 0.072. In the experiment on MDA-MB-231 [2], the kynurenine production was found to be 0.781 ± 0.034.

On to `C=C[C@@H]1C2=CCOC(=O)C2=CO[C@H]1O[C@@H]1O[C@H](CO)[C@@H](O)[C@H](O)[C@H]1O` [Gentiopicroside] (compound dose: 10 uM), for which the cell viability in the experiment on MDA-MB-231 [1] is 0.981 ± 0.0079. Besides, the kynurenine production in the experiment on MDA-MB-231 [2] was 0.904 ± 0.09.

Regarding `CC(=O)O[C@@H]1[C@H]2[C@@H](OC(=O)Cc3ccccc3)[C@@H](C)C[C@]2(OC(C)=O)C(=O)/C(C)=C/[C@@H]2[C@H](CC[C@]13CO3)C2(C)C` [Euphorbia factor L1] (compound dose: 10 uM), the cell viability with MDA-MB-231 [1] is 1.12. Further, the kynurenine production with MDA-MB-231 [2] was 1.07 ± 0.11.

As for `CC(C)=CCC[C@H](C(=O)O)[C@H]1CC[C@]2(C)C3=C(CC[C@@]12C)[C@@]1(C)CCC(=O)C(C)(C)[C@H]1CC3` [β-Elemonic acid] (compound dose: 10 uM), the cell viability in the experiment on MDA-MB-231 [1] came out at 1.03 ± 0.034. In addition, the kynurenine production in the experiment with MDA-MB-231 [2] was 1.161 ± 0.0012.

On to `COc1cc2c(cc1OC)-c1c(OC)c(OC)cc3c1[C@H](C2)N(C)CC3` [(S)-Glaucine (Alkaloid purified from Papaver somniferum)], for which the cell viability in the experiment with MDA-MB-231 [1] stood at 0.967 ± 0.013. In addition, in the experiment with MDA-MB-231 [2], the kynurenine production amounted to 0.905 ± 0.052.

As for `CC(C)=CCC[C@@](C)(O)[C@H]1CC[C@]2(C)[C@@H]1[C@H](O)C[C@@H]1[C@@]3(C)CC[C@H](O)C(C)(C)[C@@H]3[C@@H](O[C@@H]3O[C@H](CO)[C@@H](O)[C@H](O)[C@H]3O)C[C@]12C` [(20R)-Ginsenoside Rh1] (compound dose: 10 uM), in the experiment on MDA-MB-231 [1], the cell viability came out at 0.9611 ± 0.0044. Further, the kynurenine production in the experiment on MDA-MB-231 [2] came out at 0.887 ± 0.031.

In the case of `COc1cc(C2OCC3C(c4cc(OC)c(O[C@@H]5O[C@H](CO)[C@@H](O)[C@H](O)[C@H]5O)c(OC)c4)OCC23)cc(OC)c1O[C@H]1O[C@@H](CO)[C@H](O)[C@@H](O)[C@@H]1O` (some centres undefined) [Eleutheroside E] (compound dose: 10 uM), the cell viability in the experiment with MDA-MB-231 [1] turned out to be 0.947 ± 0.033. Further, the kynurenine production with MDA-MB-231 [2] came out at 0.784 ± 0.071.

Consider `C=C1CCC2C(/C=C(\C)C(=O)C3(OC(C)=O)CC(C)C(OC(=O)c4ccccc4)C3C1OC(C)=O)C2(C)C` (centres undefined) [Euphorbia factor L3] (compound dose: 10 uM), for which the cell viability in the experiment with MDA-MB-231 [1] worked out at 1.05 ± 0.019. Moreover, in the experiment with MDA-MB-231 [2], the kynurenine production was 0.89 ± 0.11.

On to `C=C(CO)C(=O)O[C@H]1CC(=C)[C@@H]2C[C@H](O)C(=C)[C@@H]2[C@H]2OC(=O)C(=C)[C@@H]21` [Cynaropicrin] (compound dose: 10 uM), for which the cell viability with MDA-MB-231 [1] came to 0.69 ± 0.16. For the same molecule, the kynurenine production with MDA-MB-231 [2] turned out to be 0.0672 ± 0.056.

As to `CC(=O)OC(C)(C)/C=C/C(=O)[C@](C)(O)[C@H]1[C@H](O)C[C@@]2(C)[C@@H]3CC=C4[C@H](C[C@H](O)C(=O)C4(C)C)[C@]3(C)C(=O)C[C@]12C` [Cucurbitacin B] (compound dose: 10 uM), the cell viability in the experiment with MDA-MB-231 [1] worked out at 0.396 ± 0.061. The kynurenine production with MDA-MB-231 [2] was found to be 0.189 ± 0.096.

Regarding `CC(C)=CCC[C@](C)(O)[C@H]1CC[C@]2(C)[C@@H]1[C@H](O)C[C@@H]1[C@@]3(C)CC[C@H](O[C@@H]4O[C@H](CO)[C@@H](O)[C@H](O)[C@H]4O)C(C)(C)[C@@H]3CC[C@]12C` [Ginsenoside Rh2] (compound dose: 10 uM), the cell viability with MDA-MB-231 [1] was 0.908 ± 0.049. Moreover, in the experiment with MDA-MB-231 [2], the kynurenine production is 0.84 ± 0.19.

In the case of `C[C@@H]1CC[C@@]2(OC1)O[C@H]1[C@@H](O)[C@H]3[C@@H]4CC[C@H]5C[C@@H](O[C@@H]6O[C@H](CO)[C@H](O[C@@H]7O[C@H](CO)[C@@H](O)[C@H](O[C@@H]8OC[C@@H](O)[C@H](O)[C@H]8O)[C@H]7O[C@@H]7O[C@H](CO)[C@H](O)[C@H](O[C@@H]8O[C@H](CO)[C@@H](O)[C@H](O)[C@H]8O)[C@H]7O)[C@H](O)[C@H]6O)[C@H](O)C[C@]5(C)[C@H]4CC[C@]3(C)[C@H]1[C@@H]2C` [Digitonin] (compound dose: 10 uM), the cell viability in the experiment on MDA-MB-231 [1] amounted to 0.694 ± 0.021. For the same molecule, the kynurenine production in the experiment on MDA-MB-231 [2] was 0.617 ± 0.019.

In the case of `COc1cc2c(cc1OC)-c1c(OC)c(OC)cc3c1[C@H](C2)N(C)CC3` [(S)-Glaucine (commercial standard)], the cell viability in the experiment with MDA-MB-231 [1] came to 1.07 ± 0.065. Further, the kynurenine production in the experiment on MDA-MB-231 [2] was 0.852 ± 0.067.

Turning to `CC1=C(O)C(=O)C=C2C1=CC=C1[C@@]2(C)CC[C@@]2(C)[C@@H]3C[C@](C)(C(=O)O)CC[C@]3(C)CC[C@]12C` [Tripterin] (compound dose: 10 uM), the cell viability in the experiment with MDA-MB-231 [1] was determined as 0.0346 ± 0.01. In the experiment with MDA-MB-231 [2], the kynurenine production was determined as 0.119 ± 0.017.

As for `C/C=C(\C)C(=O)N[C@@H](c1ccccc1)[C@@H](O)C(=O)O[C@H]1C[C@@]2(O)[C@@H](OC(=O)c3ccccc3)[C@@H]3[C@]4(OC(C)=O)CO[C@@H]4C[C@H](O)[C@@]3(C)C(=O)[C@H](OC(C)=O)C(=C1C)C2(C)C` [Cephalomannine] (compound dose: 10 uM), in the experiment on MDA-MB-231 [1], the cell viability turned out to be 0.738 ± 0.071. In addition, the kynurenine production in the experiment on MDA-MB-231 [2] turned out to be 0.267 ± 0.06.

Turning to `C[C@@]12C[C@@H](c3ccoc3)OC(=O)[C@@H]1CC[C@]1(C)[C@H]2[C@@H]2C=C[C@@]1(O)C(=O)O2` [Columbin] (compound dose: 10 uM), the cell viability with MDA-MB-231 [1] was 0.9915 ± 0.0091. Besides, the kynurenine production in the experiment on MDA-MB-231 [2] was determined as 0.882 ± 0.2.

Regarding `CCCCCCCCCCCCCC(=O)O[C@@H]1[C@@H](C)[C@@]2(O)[C@@H](C=C(CO)C[C@]3(O)C(=O)C(C)=C[C@@H]23)[C@@H]2C(C)(C)[C@]12OC(C)=O` [Phorbol 12-Myristate 13-Acetate] (compound dose: 10 uM), in the experiment with MDA-MB-231 [1], the cell viability was 1.09 ± 0.038. In addition, the kynurenine production in the experiment on MDA-MB-231 [2] worked out at 1.01 ± 0.21.
